Compound activity as filed in PubChem.
SARS PLP yeast – qHTS of Yeast-based Assay for SARS-CoV PLP | S. cerevisiae expressing SARS-CoV PLpro, growth rescue | Potency, µM (top dose mostly 32.9 µM), for the others: top-dose activity, positive = growth rescue, actives largely listed as activators | 0.19% of 330,000 active; calls by dose curve; further: 0% is about no effect; nearly all actives have a fitted effect of over 55% in size
AmpC no deterg – qHTS Inhibitors of AmpC Beta-Lactamase (assay without detergent); P00811; AmpC nitrocefin hydrolysis, absorbance 480 nm, 0.0001% Triton; Potency, µM (highest dose often 57.1 µM), without a hit: top-dose activity change, negative = inhibition, usual class: inhibitors; 0.52% of 330,000 active;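 further: plate controls were no compound for no effect and no enzyme for full effect; nearly all actives have a fitted effect of over 20% in size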
Target sequence (P00811 whole entry, looked up): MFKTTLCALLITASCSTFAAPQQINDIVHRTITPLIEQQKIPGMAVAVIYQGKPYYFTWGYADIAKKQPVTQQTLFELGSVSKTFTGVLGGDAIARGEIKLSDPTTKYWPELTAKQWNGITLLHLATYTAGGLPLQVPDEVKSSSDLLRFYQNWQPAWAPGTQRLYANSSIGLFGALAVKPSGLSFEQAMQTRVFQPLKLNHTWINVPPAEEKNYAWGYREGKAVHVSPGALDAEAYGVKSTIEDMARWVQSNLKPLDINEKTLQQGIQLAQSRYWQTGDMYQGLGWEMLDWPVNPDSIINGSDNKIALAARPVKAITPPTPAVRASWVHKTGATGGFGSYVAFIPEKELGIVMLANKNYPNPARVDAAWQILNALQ
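AmpC (5.3 nM in the dispensed reagent) in 20 mM phosphate pH 7.0 with 0.01% (detergent screen) or 0.0001% Triton X-100 was preincubated with compounds for 15 min at room temperature. Nitrocefin was then added from an 800 uM solution, and hydrolysis was followed at 480 nm.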
AmpC detergent – qHTS Inhibitors of AmpC Beta-Lactamase (assay with detergent); P00811; AmpC hydrolysis of nitrocefin, absorbance 480 nm, 0.01% Triton; Potency, µM (titrated, usually from 114 µM), for inactives: top-dose activity change, negative = inhibition, actives largely listed as inhibitors; 0.041% of 370,000 active; AID 485294, 2010;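 further: 0% = no-compound wells and -100% = no-enzyme wells; nearly all actives have a fitted effect of over 25% in size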
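20 mM phosphate pH 7.0 + 0.01% (detergent screen) or 0.0001% Triton X-100; 5.3 nM AmpC reagent; cpd preinc 15 min RT; nitrocefin (800 uM stock) to start; A480 q20 s × 4 min; Activity was normalised to no-enzyme and no-compound control wells.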
Vaccinia Venus – qHTS for Stage-Specific Inhibitors of Vaccinia Orthopoxvirus: Venus Reporter Primary qHTS. Vaccinia virus Venus reporter expression, fluorescence. Potency, µM (top dose mostly 36.5 µM), for the others: top-dose activity change, negative = inhibition, hits mostly inhibitors. 0.46% of 330,000 active; calls by dose curve; tested in A549 cells; further: on the % scale 0 is the no-effect control and ±100 the full control effect; nearly all actives have a fitted effect of over 30% in size
VACV mCherry inh – qHTS for Stage-Specific Inhibitors of Vaccinia Orthopoxvirus: mCherry Reporter Primary qHTS; Potency, µM (top dose mostly 36.5 µM), for the others: top-dose activity change, negative = inhibition, usual class: inhibitors; 0.63% of 310,000 active; AID 720579, 2013; Vaccinia virus mCherry reporter infection, fluorescence; calls by dose curve; tested in A549 cells; further: on the % scale 0 is the no-effect control and ±100 the full control effect; nearly all actives have a fitted effect of over 35% in size
AMA1-RON2 inh – qHTS for Inhibitors of AMA1-RON; Towards Development of Antimalarial Drug Lead: Primary Screen; Plasmodium falciparum AMA1 (3D7) - RON2 peptide interaction; AlphaScreen AMA1-biotinylated RON2 peptide binding; Potency, µM (series often up to 58.2 µM), without a hit: at the highest dose activity change, negative = inhibition, actives largely listed as inhibitors; 0.2% of 360,000 active;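 further: 0% = vehicle wells and -100% = peptide control; nearly all actives have a fitted effect of over 45% in size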
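AMA1 (3D7) with his tag at 25 nM final met compounds first, then biotinylated RON2 peptide at 25 nM; detection used donor plus acceptor beads, 10 µg/mL apiece, read by AlphaScreen after 30 min at room temperature.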
Numbers without * were called inactive; i = inactive; ? = inconclusive; . = no result given; ! = not active in a repeat; [ ] = remark or other dose. Hits are enriched below; roughly 1.3% of the tested compounds scored in any of these assays. Unless noted, the call rests on the fitted dose curve; in most records, active means well fitted curve in the direction sought with a large enough effect; inconclusive means small, poorly fitted or top-dose-only effect, or another doubt; inactive means no such curve, though single readings can be large; an effect the other way counts as inactive or inconclusive. Potency means the concentration at half of the fitted maximal effect.

SMILES	SARS PLP yeast	AmpC no deterg	AmpC detergent	Vaccinia Venus	VACV mCherry inh	AMA1-RON2 inh
C=CCC[C@H](Cc1ccc(F)cc1)C(=O)OC[C@H](Cc1c[nH]c2ccccc12)NC(=O)[C@@H](CC=C)CC(=O)N[C@@H](CO)Cc1ccccc1	0%	-36%	.	10µM*	-30%	9%
OC(c1ccc2c(c1)CN(Cc1ccc3nsnc3c1)CCO2)C1CCCCC1 (stereo not given)	.	.	.	-2%	-10%	.
Cc1cccc(C(=O)Oc2ccc(/C=N/NC(=O)c3ccc(O)cc3)cc2)c1	2%	14µM*	-2%	-7%	-12%	24%
c1ccc(-c2sc3ccccc3c2-c2ccc(OCCN3CCCC3)cc2)cc1	4%	88%	.	14µM*	?	-29%
COc1ccc(O)c(/C=N/Nc2nc(Nc3ccccc3)nc(-n3nc(C)cc3C)n2)c1	1%	39%	-8%	10µM*	.	-17%
O=C(CSc1nc2c([nH]c3ccccc32)c(=O)n1-c1ccc(F)cc1)NCc1ccco1	16%	22µM*	7%	-9%	-4%	-4%
Cc1c(NC(=O)C(C)Sc2ccccc2)c(=O)n(-c2ccccc2)n1C (stereo not given)	-7%	-4%	-2%	-2%	.	13%
COc1cccc(NC(=O)Nc2ccc3c(c2)N(C)C(=O)CS3)c1	-9%	3.2µM*	-7%	.	.	0%
Cc1nc([N+](=O)[O-])c(C(=O)OCc2ccccc2Br)n1C	-3%	39%	4%	-6%	-10%	11%
O=C(CSc1nc2ccccc2s1)c1ccc(O)cc1O	-4%	7.1µM*	-3%	.	.	55%
COc1ccc(N2CCC(CNC(=S)Nc3cc(C)cc(C)c3)C2)cc1 (stereo not given)	9%	-38%	3%	-28%	?	6.3µM*
CN1CCN(c2ccc(NC(=O)c3ccc([N+](=O)[O-])o3)cc2Cl)CC1	-1%	-14%	-7%	?	13µM*	1%
COC(=O)N1CCCc2cc(S(=O)(=O)NCc3ccccc3)ccc21	.	.	-3%	-6%	-11%	.
O=C1CC[C@@H](CN(Cc2cccnc2)C2CCN(c3ccc(NC(=O)c4cnccn4)cc3)CC2)N1	.	.	.	2%	i	.
CCc1[nH]c(=S)c(C#N)c(-c2ccccc2)c1C(=O)OC	?	16µM*	-4%	-16%	0%	56%
CC(C)c1ccc(NC(=O)Nc2nc(C(N)COCc3ccccc3)cs2)cc1 (stereo not given)	.	.	.	11µM*	?	3%
Cc1ccc(CNC(=O)c2cccn2-c2nnc(N3CCCCC3)s2)cc1	.	.	2%	-4%	-9%	.
Cc1cc(C)n(-c2nc3ccccc3s2)n1	1%	1%	10%	.	.	13%
COc1ccc(C)c2sc(NC(=O)C3=COCCO3)nc12	-17%	40µM*	?	.	.	.
O=C(NC1CC1)[C@@H]1C[C@H](Sc2nc3ccccc3[nH]2)CN1CC1CCCCC1	.	.	.	-12%	-18%	.
N#CN=c1snc(-c2ccccc2)n1-c1ccc(Br)cc1	.	.	.	?	3.2µM*	.
Cc1cc(C)n2nc(C(=O)NCC3Cc4cccc(-c5ccc(S(C)(=O)=O)cc5)c4O3)cc2n1 (stereo not given)	.	.	.	-1%	-10%	.
CCOC(=O)c1ccc(Nc2cc(C)nc(N3CCOCC3)n2)cc1	2%	5%	3%	13µM*	10µM*	-15%
O=C1c2ccccc2C(=O)c2ccccc21	.	.	.	-5%	-9%	.
O=c1c(-c2ccc(O)cc2)coc2cc(O)ccc12	.	.	.	0.63µM*!	?	6%
